{"source": "PubChem BioAssay (NCI)", "note": "The panel holds about 83,000 compounds, 20% with a hit somewhere; the sample as a whole holds those more often.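 Percent growth is the endpoint: 0 to 100 indicates growth inhibition (40 means 60% inhibition), 0 means no net growth, and negative values indicate cell death.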 Unmarked numbers belong to inactive results. Active and inactive are the calls of the source. How the source made its calls: active means growth percent below 10; inactive means the rest.", "data": [{"test_system": "SNB-19 CNS", "test": "NCI-60 one-dose screen, 48 h (100 = growth as untreated, 0 = no growth, -100 = all killed)", "details": "10 µM unless noted", "values": [{"compound": "CSCCC1NC(=O)C(C(C)=Nc2ccccc2)=C1O", "note": "(centres undefined)", "growth": "116%"}, {"compound": "CC1(C)C2CCC(O)(C(=O)O)C1C2", "note": "(centres undefined)", "growth": "102%"}, {"compound": "COc1ccc(CCN2COc3c([C@@H](C)CCC=C(C)C)ccc(C)c3C2)cc1OC", "growth": "83.3%"}, {"compound": "COc1ccc(C(=O)C(CN(C)C)c2ccccc2)cc1", "note": "(centres undefined)", "growth": "91.2%"}, {"compound": "Oc1ccc(CCCCCCc2ccc(O)cc2)cc1", "growth": "112%"}, {"compound": "c1ccc(C2=Nc3ccccc3SC2)cc1", "growth": "109%"}, {"compound": "O=C(O)c1cn(-c2ccccc2)nc1-c1ccc(O)cc1", "growth": "97.4%"}, {"compound": "COc1cc(/C=C/C(=O)c2c(C)nc3ccccc3c2C)ccc1OCCCOc1cc2c(cc1OC)C(=O)N1CCC[C@H]1C=N2", "growth": "-49.8% (active)"}, {"compound": "COc1ccc(Br)c2ccccc12", "growth": "116%"}, {"compound": "CC(=O)c1cccc(Nc2ncnc3ccc(NC(=O)c4ccco4)cc23)c1", "growth": "93.6%"}, {"compound": "CCN(CC)c1ccc(C(=N)c2ccc(N(C)C)cc2)cc1", "growth": "28.2%"}, {"compound": "CCCCCCCCCCCCCCCCCC1=NC(C)(C)CN1C(C)(C)CO", "growth": "37.2%"}, {"compound": "COC(=O)c1ccc(NC(N)=NCCC(C)(C)c2ccc(C(F)(F)F)cc2)nc1", "growth": "59.9%"}, {"compound": "CCCCCCCCCCCC1=NC(C)(C)CN1C(C)(C)CO", "growth": "114%"}, {"compound": "CO[C@@]12[C@@H]3NC3CN1C1=C(C(=O)C(N)=C(C)C1=O)[C@@H]2COC(N)=O", "note": "(some centres undefined)", "growth": "18.3%"}, {"compound": "Cc1cc(NC(=O)c2ccc(N)cc2)ccc1N=Nc1ccc2cc(S(=O)(=O)O)cc(S(=O)(=O)O)c2c1", "growth": "129%"}, {"compound": "CCCCCCCCCCCCCCCC1=NCC[N+]1(CCO)CCO", "growth": "97.6%"}, {"compound": "CC1CN(CCCOC(=O)Nc2ccc(Cl)cc2)CCN1C(C)(C)C", "note": "(centres undefined)", "growth": "98.1%"}, {"compound": "O=c1c2sc3ccccc3c2nnn1-c1ccc(F)c(Cl)c1", "growth": "61.1%"}, {"compound": "Clc1ccccc1Nc1nnc(-c2ccncc2)s1", "growth": "99.8%"}, {"compound": "COc1cc2c(cc1I)-c1c(cc(OC)c(OC)c1OC)CC[C@@H]2NC(C)=O", "growth": "28%"}, {"compound": "COC(=O)c1cc(Cl)cc([N+](=O)[O-])c1O", "growth": "108%"}, {"compound": "CCN(CC)c1ccc2nc3c4ccccc4c(=O)cc-3n(-c3ccccc3)c2c1", "growth": "23.6%"}]}, {"test_system": "U251 CNS", "test": "NCI-60 one-dose screen, 48 h (100 = growth as untreated, 0 = no growth, -100 = all killed)", "details": "10 µM unless noted", "values": [{"compound": "COc1cc(-c2nc(-c3nc4cc(C(=O)c5ccccc5)ccc4[nH]3)cc3c2[nH]c2ccccc23)cc(OC)c1OC", "growth": "82%"}, {"compound": "COc1cc(C2=NOC(c3cc(OC)c(OC)c(OC)c3)C2)ccc1OCCCCOc1cc2c(cc1OC)C(=O)N1CCC[C@H]1C=N2", "note": "(some centres undefined)", "growth": "-9.51% (active)"}, {"compound": "O=C(CCCCCCc1nc2ccc(Br)cc2[nH]1)NO", "growth": "-15.4% (active)"}, {"compound": "CCCCOc1ncnc2nc[nH]c12", "growth": "106%"}, {"compound": "CC(C)=CCC[C@H](C)c1ccc(C)c2c1OCN(CCO)C2", "growth": "85.1%"}, {"compound": "O=C(Nc1cccc(Cl)c1)Nc1cc(C(F)(F)F)ccc1Cl", "growth": "6.86% (active)"}, {"compound": "CCCCC(CCc1ccccn1)C(=O)c1ccccc1", "note": "(centres undefined)", "growth": "114%"}, {"compound": "O=C(Nc1ccc2ncnc(Nc3ccc(F)c(Cl)c3)c2c1)c1cccs1", "growth": "54.7%"}, {"compound": "O=[N+]([O-])c1ccccc1CN1CCCCC1", "growth": "110%"}, {"compound": "COc1cc2c(cc1OCCCOc1cc3c(cc1OC)C(=O)N1CCC[C@H]1C=N3)C=CC(C)(C)O2", "growth": "66.6%"}, {"compound": "CCCCCCCCCC1=NC(C)(C)CN1C(C)(C)CO", "growth": "82.6%"}, {"compound": "COCCn1c(Nc2ccc(C(=O)NO)cc2)nc2ccccc21", "growth": "61.4%"}, {"compound": "O=C(CSc1ccc(Cl)cc1)Nc1ccc(-c2nc3ccccc3s2)c(Cl)c1", "growth": "52.9%"}, {"compound": "COc1cc(/C=C2\\C(=O)Nc3ccc(N(C)C)cc32)cc(OC)c1OC", "growth": "11.4%"}, {"compound": "CC(C)(C)NC(=O)C(OC(=O)C1CCc2cc(F)ccc2O1)c1ccccc1Cl", "note": "(centres undefined)", "growth": "102%"}, {"compound": "CSCCC1NC(=O)C(C(C)=Nc2ccccc2)=C1O", "note": "(centres undefined)", "growth": "111%"}, {"compound": "CC1(C)C2CCC(O)(C(=O)O)C1C2", "note": "(centres undefined)", "growth": "113%"}, {"compound": "COc1ccc(CCN2COc3c([C@@H](C)CCC=C(C)C)ccc(C)c3C2)cc1OC", "growth": "49.8%"}, {"compound": "COc1ccc(C(=O)C(CN(C)C)c2ccccc2)cc1", "note": "(centres undefined)", "growth": "31.6%"}, {"compound": "Oc1ccc(CCCCCCc2ccc(O)cc2)cc1", "growth": "54.7%"}, {"compound": "c1ccc(C2=Nc3ccccc3SC2)cc1", "growth": "94.9%"}, {"compound": "O=C(O)c1cn(-c2ccccc2)nc1-c1ccc(O)cc1", "growth": "96.4%"}, {"compound": "COc1cc(/C=C/C(=O)c2c(C)nc3ccccc3c2C)ccc1OCCCOc1cc2c(cc1OC)C(=O)N1CCC[C@H]1C=N2", "growth": "-66.4% (active)"}, {"compound": "COc1ccc(Br)c2ccccc12", "growth": "114%"}, {"compound": "CC(=O)c1cccc(Nc2ncnc3ccc(NC(=O)c4ccco4)cc23)c1", "growth": "98.1%"}, {"compound": "CCN(CC)c1ccc(C(=N)c2ccc(N(C)C)cc2)cc1", "growth": "3.54% (active)"}, {"compound": "CCCCCCCCCCCCCCCCCC1=NC(C)(C)CN1C(C)(C)CO", "growth": "-100% (active)"}, {"compound": "COC(=O)c1ccc(NC(N)=NCCC(C)(C)c2ccc(C(F)(F)F)cc2)nc1", "growth": "30.5%"}, {"compound": "CCCCCCCCCCCC1=NC(C)(C)CN1C(C)(C)CO", "growth": "21.4%"}, {"compound": "CO[C@@]12[C@@H]3NC3CN1C1=C(C(=O)C(N)=C(C)C1=O)[C@@H]2COC(N)=O", "note": "(some centres undefined)", "growth": "13.4%"}, {"compound": "Cc1cc(NC(=O)c2ccc(N)cc2)ccc1N=Nc1ccc2cc(S(=O)(=O)O)cc(S(=O)(=O)O)c2c1", "growth": "92.9%"}, {"compound": "CCCCCCCCCCCCCCCC1=NCC[N+]1(CCO)CCO", "growth": "39.4%"}, {"compound": "O=c1c2sc3ccccc3c2nnn1-c1ccc(F)c(Cl)c1", "growth": "59.1%"}, {"compound": "COc1cc2c(cc1I)-c1c(cc(OC)c(OC)c1OC)CC[C@@H]2NC(C)=O", "growth": "17.3%"}, {"compound": "COC(=O)c1cc(Cl)cc([N+](=O)[O-])c1O", "growth": "112%"}, {"compound": "CCN(CC)c1ccc2nc3c4ccccc4c(=O)cc-3n(-c3ccccc3)c2c1", "growth": "18.9%"}]}]}
